Experimental data reported in PubChem BioAssay (EPA / NIEHS).
The source made the active and inactive calls. How the source made its calls: active means hit-call score of the fitted dose curve at least 0.9, where 1 is the maximum; inactive means score below 0.9.

Assays:
Details in all cases: mRNA level, 48 h; actives raise or lower the signal
[1] = read-out: Alpha-fetoprotein (AFP) gene, AFP (gene 174); experiment: LTEA_HepaRG_AFP: Life Technologies and Expression Analysis (LTEA) Assay for Alpha-fetoprotein (AFP) gene using HepaRG (AID 2283472)
How it was run: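 AFP transcript measured by TaqMan qRT-PCR with three housekeeping genes for normalization, after 48 h chemical treatment of HepaRG cells (top 100 uM, half-log steps, 0.5% DMSO). Gain or loss fitted against vehicle.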

BCL2L11 (gene 10018) = experiment: LTEA_HepaRG_BCL2L11: Life Technologies and Expression Analysis (LTEA) Assay for Bcl-2 (BCL2L11) gene using HepaRG (AID 2283473)
How it was run: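 HepaRG, 48 h exposure, 8-pt half-log series from 100 uM in 0.5% DMSO, duplicates; qRT-PCR (Fluidigm TaqMan) for BCL2L11, housekeeping-normalized; bidirectional curve fit relative to DMSO baseline.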

[2] = read-out: Apolipoprotein A-V (APOA5) gene, APOA5 (gene 116519); experiment: LTEA_HepaRG_APOA5: Life Technologies and Expression Analysis (LTEA) Assay for Apolipoprotein A-V (APOA5) gene using HepaRG (AID 2283474)
How it was run: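 HepaRG, 48 h chemical exposure in serum-free induction medium, 8-pt half-log series (top 100 uM), 0.5% DMSO vehicle, duplicates. Readout: APOA5 mRNA by qRT-PCR, housekeeping-normalized; bidirectional fit vs DMSO baseline.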

[3] = read-out: Apoptosis regulator Bcl-2 (Homo sapiens) (UniProt P10415); experiment: LTEA_HepaRG_BCL2: Life Technologies and Expression Analysis (LTEA) Assay for Bcl-2 gene using HepaRG (AID 2283475)
How it was run: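 qRT-PCR of BCL2 transcript, normalized to three housekeeping genes (ACTB, GAPDH, POLR2A), after 48 h chemical exposure of HepaRG cells; concentrations top 100 uM with half-log dilutions, 0.5% DMSO vehicle, duplicates; changes up or down fitted relative to vehicle.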

[4] = read-out: Bcl-2 (BID) gene, BID (gene 637); experiment: LTEA_HepaRG_BID: Life Technologies and Expression Analysis (LTEA) Assay for Bcl-2 (BID) gene using HepaRG (AID 2283476)
How it was run: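 Duplicate 48 h treatments of HepaRG cells in serum-free induction medium spanned 100 uM downward in half-log steps, 0.5% DMSO. Transcript change quantified by qRT-PCR against three housekeeping genes, fitted up or down versus DMSO.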

Caspase-3 (Homo sapiens) = Caspase-3 (Homo sapiens) (UniProt P42574); experiment: LTEA_HepaRG_CASP3: Life Technologies and Expression Analysis (LTEA) Assay for cysteine-aspartic acid protease (CASP3) using HepaRG (AID 2283477)
How it was run: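 HepaRG, 48 h exposure, 8 conc. (top 100 uM, half-log steps, duplicate), 0.5% DMSO vehicle; qRT-PCR of CASP3 transcript, housekeeping-normalised (ACTB/GAPDH/POLR2A); bidirectional curve fit vs DMSO baseline.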

[5] = read-out: Cytochrome P450 (CYP24A1), CYP24A1 (gene 1591); experiment: LTEA_HepaRG_CYP24A1: Life Technologies and Expression Analysis (LTEA) Assay for Cytochrome P450 (CYP24A1) using HepaRG (AID 2283478)
How it was run: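 qRT-PCR read-out: CYP24A1 transcript levels normalized to three housekeeping genes, bidirectional curve fits against 0.5% DMSO baseline. Human HepaRG cells treated 48 h with chemicals at eight concentrations from 100 uM in half-log steps.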

[6] = read-out: Cytochrome P450 (CYP1A2), CYP1A2 (gene 1544); experiment: LTEA_HepaRG_CYP1A2: Life Technologies and Expression Analysis (LTEA) Assay for Cytochrome P450 (CYP1A2) using HepaRG (AID 2283479)
How it was run: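 HepaRG, 48 h exposure, top 100 uM, half-log 8-pt, 0.5% DMSO vehicle, duplicates. Readout: TaqMan qRT-PCR of CYP1A2 mRNA, housekeeping-normalized (ACTB/GAPDH/POLR2A). Gain/loss fit relative to DMSO baseline.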

[7] = read-out: cysteine-aspartic acid protease (CASP8), CASP8 (gene 841); experiment: LTEA_HepaRG_CASP8: Life Technologies and Expression Analysis (LTEA) Assay for cysteine-aspartic acid protease (CASP8) using HepaRG (AID 2283480)
How it was run: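 qRT-PCR readout of CASP8 mRNA, normalized to three housekeeping genes, after 48 h chemical exposure of HepaRG cells; 8-point half-log series, top 100 uM, 0.5% DMSO vehicle. Bidirectional curve fitting against DMSO baseline.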

[8] = read-out: Cytochrome P450 (CYP2B6), CYP2B6 (gene 1555); experiment: LTEA_HepaRG_CYP2B6: Life Technologies and Expression Analysis (LTEA) Assay for Cytochrome P450 (CYP2B6) using HepaRG (AID 2283481)
How it was run: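 Read-out is CYP2B6 mRNA by TaqMan qRT-PCR, normalized to three housekeeping genes and fitted bidirectionally against 0.5% DMSO baseline. Human HepaRG cells received test chemicals for 48 h, top concentration 100 uM, half-log dilutions.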

CYP2C8 (gene 1558) = experiment: LTEA_HepaRG_CYP2C8: Life Technologies and Expression Analysis (LTEA) Assay for CYP2C8 using HepaRG (AID 2283483)
How it was run: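 HepaRG (human liver line), 48 h chemical exposure, 8-pt half-log series from 100 uM, 0.5% DMSO vehicle. Readout: CYP2C8 transcript by qRT-PCR, housekeeping-normalized. Bidirectional fit vs DMSO baseline.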

CYP2C9 (gene 1559) = experiment: LTEA_HepaRG_CYP2C9: Life Technologies and Expression Analysis (LTEA) Assay for CYP2C9 using HepaRG (AID 2283484)
How it was run: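 HepaRG, 48 h dosing, 8-pt half-log series, top 100 uM, 0.5% DMSO vehicle. Read-out: CYP2C9 transcript by TaqMan qRT-PCR, housekeeping-normalized (ACTB/GAPDH/POLR2A). Gain or loss fitted vs DMSO baseline.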

CYP2E1 (gene 1571) = experiment: LTEA_HepaRG_CYP2E1: Life Technologies and Expression Analysis (LTEA) Assay for CYP2E1 using HepaRG (AID 2283485)
How it was run: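 CYP2E1 transcript measured by Fluidigm qRT-PCR against three housekeeping genes in human HepaRG cells treated 48 h (top 100 uM, half-log steps, 0.5% DMSO vehicle). Gain or loss fitted relative to DMSO baseline.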

CYP4A11 (gene 1579) = experiment: LTEA_HepaRG_CYP4A11: Life Technologies and Expression Analysis (LTEA) Assay for CYP4A11 using HepaRG (AID 2283486)
How it was run: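 CYP4A11 transcript levels were quantified by TaqMan qRT-PCR after HepaRG human liver cells were treated for 48 hours with test chemicals (top 100 uM, half-log dilutions, 0.5% DMSO). Gain or loss of signal was fitted relative to DMSO.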

[9] = read-out: DNA damage-inducible transcript 3 (DDIT3), DDIT3 (gene 1649); experiment: LTEA_HepaRG_DDIT3: Life Technologies and Expression Analysis (LTEA) Assay for DNA damage-inducible transcript 3 (DDIT3) using HepaRG (AID 2283488)
How it was run: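 DDIT3 transcript was quantified by qRT-PCR with ACTB/GAPDH/POLR2A normalization after 48 h chemical treatment of differentiated HepaRG cells in 0.5% DMSO. Dosing was eight-point, half-log, top 100 uM, duplicate wells. Curves fitted bidirectionally versus DMSO.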

[10] = read-out: Pro-epidermal growth factor (Homo sapiens) (UniProt P01133); experiment: LTEA_HepaRG_EGF: Life Technologies and Expression Analysis (LTEA) Assay for Epidermal growth factor (EGF) using HepaRG (AID 2283489)
How it was run: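 qRT-PCR readout of EGF transcript after 48 h chemical exposure of HepaRG cells; eight concentrations from 100 uM down in half-log steps, duplicate wells, 0.5% DMSO vehicle. Bidirectional curve fitting against DMSO baseline.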

[11] = read-out: Early growth response protein 1 (EGR1) transcription factor, EGR1 (gene 1958); experiment: LTEA_HepaRG_EGR1: Life Technologies and Expression Analysis (LTEA) Assay for Early growth response protein 1 (EGR1) transcription factor using HepaRG (AID 2283490)
How it was run: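 HepaRG, 48 h exposure, 8-pt half-log series from 100 uM, 0.5% DMSO vehicle; EGR1 transcript by TaqMan qRT-PCR (Fluidigm array), housekeeping-normalized; bidirectional fit relative to DMSO baseline.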

[12] = read-out: Ezrin (EZR), EZR (gene 7430); experiment: LTEA_HepaRG_EZR: Life Technologies and Expression Analysis (LTEA) Assay for Ezrin (EZR) using HepaRG (AID 2283491)
How it was run: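 EZR transcript levels came from Fluidigm qRT-PCR and were normalized to three housekeeping genes after 48 h chemical exposure of HepaRG cells. Dosing used an 8-point half-log series with a 100 uM top concentration in 0.5% DMSO, tested in duplicate; both directions were fitted versus vehicle.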

[13] = read-out: Cytochrome P450 2C19 (Homo sapiens) (UniProt P33261); experiment: LTEA_HepaRG_CYP2C19: Life Technologies and Expression Analysis (LTEA) Assay for CYP2C19 using HepaRG (AID 2283482)
How it was run: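 HepaRG, 48 h chemical exposure, 8-pt half-log series from 100 uM in 0.5% DMSO, duplicates. Readout: CYP2C19 mRNA by TaqMan qRT-PCR, housekeeping-normalized. Bidirectional fit vs DMSO baseline; phenobarbital 1mM as induction control.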

Measured: AC50

Sequence of Apoptosis regulator Bcl-2 (Homo sapiens) (P10415 whole entry, looked up): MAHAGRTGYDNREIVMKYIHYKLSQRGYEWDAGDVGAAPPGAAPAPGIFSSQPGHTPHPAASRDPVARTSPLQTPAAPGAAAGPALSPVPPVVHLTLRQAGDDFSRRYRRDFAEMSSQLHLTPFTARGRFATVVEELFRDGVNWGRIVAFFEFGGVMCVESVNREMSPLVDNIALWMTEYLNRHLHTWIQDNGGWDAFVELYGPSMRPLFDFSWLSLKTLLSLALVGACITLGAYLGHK
Sequence of Caspase-3 (Homo sapiens) (P42574 whole entry, looked up): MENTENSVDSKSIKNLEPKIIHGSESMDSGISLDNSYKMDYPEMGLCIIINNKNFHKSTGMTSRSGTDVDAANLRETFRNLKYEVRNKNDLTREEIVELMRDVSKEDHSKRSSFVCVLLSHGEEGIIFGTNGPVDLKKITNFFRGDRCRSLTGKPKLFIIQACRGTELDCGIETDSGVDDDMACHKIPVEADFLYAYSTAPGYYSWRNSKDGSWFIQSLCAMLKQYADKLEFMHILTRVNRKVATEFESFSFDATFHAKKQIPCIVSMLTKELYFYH
Sequence of Cytochrome P450 2C19 (Homo sapiens) (P33261 whole entry, looked up): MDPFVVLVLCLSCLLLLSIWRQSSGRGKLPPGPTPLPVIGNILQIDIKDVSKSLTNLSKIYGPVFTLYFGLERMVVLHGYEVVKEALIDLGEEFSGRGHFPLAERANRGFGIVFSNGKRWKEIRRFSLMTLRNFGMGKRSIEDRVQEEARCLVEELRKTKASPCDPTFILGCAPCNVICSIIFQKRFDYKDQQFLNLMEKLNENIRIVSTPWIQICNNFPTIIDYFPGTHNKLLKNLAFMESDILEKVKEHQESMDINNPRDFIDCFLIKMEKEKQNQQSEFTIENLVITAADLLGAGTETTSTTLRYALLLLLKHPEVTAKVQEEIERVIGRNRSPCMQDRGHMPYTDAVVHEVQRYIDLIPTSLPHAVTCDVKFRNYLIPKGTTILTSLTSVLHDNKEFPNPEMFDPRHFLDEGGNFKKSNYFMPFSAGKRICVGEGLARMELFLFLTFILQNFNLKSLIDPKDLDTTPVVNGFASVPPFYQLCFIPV

O=C(Oc1ccc(Br)cc1)N1CCN2CCC1CC2
active: [6] 66.7 µM | [8] 6.42 µM | CYP2E1 (gene 1571) 63.8 µM | CYP4A11 (gene 1579) 34.9 µM
not listed: [13]
inactive: all other assays above

CN(C)C(=O)Nc1ccc(Cl)cc1
active: [6] 55 µM | [8] 22.5 µM | CYP2E1 (gene 1571) 50 µM
not listed: [13]
inactive: all other assays above

O=C(O)C1C2CCC(O2)C1C(=O)O (stereo not given)
inactive: BCL2L11 (gene 10018) | [3] | [4] | Caspase-3 (Homo sapiens) | [5] | [11]
active: [1] 75.3 µM | [2] 67.8 µM | [6] 50 µM | [8] 77.7 µM | [13] 82 µM | CYP2C8 (gene 1558) 58.9 µM | CYP2C9 (gene 1559) 86.7 µM | CYP2E1 (gene 1571) 45.4 µM | CYP4A11 (gene 1579) 50 µM | [9] 50 µM | [10] 13.9 µM | [12] 9.92 µM

c1ccc(C2CO2)cc1 (stereo not given)
not listed: [13]
inactive: all other assays above

CCN(CC)N=O
not listed: [5] | [11]
inactive: all other assays above

CC(C)(O)c1cnn2c(-c3ccc(F)c(-c4c(F)cccc4C#N)c3)cnc2n1
active: [1] 12.7 µM | [6] 29.7 µM | [8] 0.705 µM | CYP2C9 (gene 1559) 0.291 µM | CYP2E1 (gene 1571) 4.43 µM | CYP4A11 (gene 1579) 1.51 µM
not listed: [13]
inactive: all other assays above

CCOc1cccc(C2(N3CCN(c4ccccc4)CC3)CCC(C)CC2)c1 (stereo not given)
active: [6] 16.6 µM | [8] 30.8 µM
not listed: [13]
inactive: all other assays above
